# Assay outcomes (PubChem BioAssay)
# ERK AVP inh – qHTS Assay for Inhibitors of the ERK Signaling Pathway using a Homogeneous Screening Assay; Potency, µM (highest dose often 57.5 µM), actives largely listed as inhibitors; 0.99% of 72,000 active; HEK293-V1b, vasopressin-stimulated pERK AlphaScreen; note: nearly all actives have a fitted effect of over 55% in size
#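 Overnight-seeded V1b-HEK293 cells in 1% FBS got compound, then vasopressin (25 nM final, 5 min, 37C), then lysis buffer. AlphaScreen detection of phospho-ERK; activity normalized to basal and full-stimulation controls.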
# TSHR agonist – qHTS Assay for Agonists of the Thyroid Stimulating Hormone Receptor; 0.48% of 73,000 active; Potency, µM (series often up to 57.1 µM), most hits filed as activators; Thyrotropin receptor (Homo sapiens), P16473; HEK293-CNG-TSHR cells (CNG channel as cAMP sensor), membrane potential dye, cAMP; AID 926, 2007; active = well fitted activation curve with a large enough effect in the main read-out, with a control signal flat, not every such curve was filed as active; inconclusive = small, poorly fitted or top-dose-only effect, or a change in a side signal; inactive = no such curve, though single readings can be large or run the other way; reference of the percent scale not stated here;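 note: the control signal comes from parental cells without the receptor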
# Target sequence (P16473 whole entry, looked up): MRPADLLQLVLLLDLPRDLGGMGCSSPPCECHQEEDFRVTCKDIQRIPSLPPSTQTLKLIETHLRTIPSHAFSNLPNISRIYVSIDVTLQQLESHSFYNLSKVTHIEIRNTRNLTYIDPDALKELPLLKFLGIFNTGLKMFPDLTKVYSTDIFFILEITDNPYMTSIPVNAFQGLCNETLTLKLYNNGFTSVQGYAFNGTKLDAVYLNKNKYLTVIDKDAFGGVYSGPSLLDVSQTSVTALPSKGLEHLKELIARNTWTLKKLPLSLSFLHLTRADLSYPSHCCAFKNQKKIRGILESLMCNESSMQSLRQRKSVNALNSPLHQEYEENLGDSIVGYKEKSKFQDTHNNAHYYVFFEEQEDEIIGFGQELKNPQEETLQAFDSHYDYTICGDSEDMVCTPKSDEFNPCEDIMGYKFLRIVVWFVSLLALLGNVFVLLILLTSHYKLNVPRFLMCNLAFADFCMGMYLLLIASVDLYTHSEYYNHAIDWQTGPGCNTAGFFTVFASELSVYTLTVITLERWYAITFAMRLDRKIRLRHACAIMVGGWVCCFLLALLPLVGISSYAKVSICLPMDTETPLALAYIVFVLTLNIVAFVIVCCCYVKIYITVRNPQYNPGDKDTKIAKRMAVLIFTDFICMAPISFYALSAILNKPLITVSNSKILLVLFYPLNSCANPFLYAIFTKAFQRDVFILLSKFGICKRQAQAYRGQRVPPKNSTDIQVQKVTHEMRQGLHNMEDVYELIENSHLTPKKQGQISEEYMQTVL
#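 cAMP rise detected as CNG-channel membrane depolarization by fluorescent dye (emission 590 nm), 30 min after compound, following 60 min dye loading containing 100 uM RO 20-1724 at room temperature. Cells: TSHR/CNG HEK 293, with parental CNG HEK 293 as control.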
# Tau fil binding – qHTS Assay for Tau Filament Binding; AID 596, 2007; 2% of 71,000 active; recombinant tau filaments, thioflavin S fluorescence, 15 h; filaments grown with octadecylsulfate alongside compound; Microtubule-associated protein tau (Homo sapiens), P10636; Potency, µM (top dose mostly 57.1 µM);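 note: actives lower thioflavin S fluorescence by blocking filaments or displacing dye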
#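 Assay mix: 1 uM His-tagged tau, 30 uM sodium octadecylsulfate, thioflavine S dye in HEPES/NaCl/DTT buffer. Compound is added prior to the inducer. Fluorescence after 15 h at 37 C.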
# HEK293 cAMP cs – qHTS Assay for Agonists of the Thyroid Stimulating Hormone Receptor: Activators of Intracellular cAMP Concentrations in Parental HEK 293; 2.5% of 73,000 active; parental HEK293 CNG cAMP sensor, membrane potential fluorescence; Potency, µM (doses to about 57.1 µM), hits mostly activators; AID 938, 2007; note: nearly all actives have a fitted effect of over 55% in size
#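 Parental HEK 293 cells stably expressing a modified CNG channel (no TSHR) report cAMP rise as membrane depolarization. Membrane potential dye with 100 uM RO 20-1724 was loaded for 60 min at room temperature, then compound added for 30 min; fluorescence read at 590 nm.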
# CRE-bla Fsk – Cell signaling CRE-BLA (Fsk stim); 2.5% of 71,000 active; CHO CRE-bla reporter (cAMP response element driving beta-lactamase), forskolin EC10, beta-lactamase ratio; Potency, µM (doses to about 38.2 µM), usual class: activators; AID 662, 2007; active = well fitted activation curve with a large enough effect in the signal ratio, with a control signal flat, not every such curve was filed as active; inconclusive = small, poorly fitted or top-dose-only effect, or effect the other way, or a change in a side signal; the % refers to the signal ratio
#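 CRE-bla CHO reporter cells treated with compound titration plus EC10 NKH 477 (water-soluble forskolin), incubated 3 h at 37 °C; CCF4 loading 2 h at room temperature, 460/530 nm emission ratio read, AC50 values derived for positive or negative modulators.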
# A number is an active result; i = inactive; ? = inconclusive; nt = no result given; [ ] = another dose, or the depositor's remark. This is a sample that favours compounds with a hit; in the whole collection about 7.4% have one here. Unless noted, calls come from the whole dose curve; as a rule, active = well fitted curve in the direction sought with a large enough effect; inconclusive = small, poorly fitted or top-dose-only effect, or another doubt; inactive = no such curve, though single readings can be large; an effect the other way counts as inactive or inconclusive.
SMILES,ERK AVP inh,TSHR agonist,Tau fil binding,HEK293 cAMP cs,CRE-bla Fsk
CCOC(=O)C1CCN(S(=O)(=O)c2cn(C)c(=O)n(C)c2=O)CC1,nt,?,i,16µM,i
CCOC(=O)Nc1ccc2c(c1)Nc1ccccc1S2,i,?,?,i,i
C/C(CCN1CCCCc2nc(C)c(C)cc21)=N\O[C@@H](C)CN1CCCc2nc(C)c(C)cc21,i[11.5 µM],i[11.4 µM],nt,i[11.4 µM],nt
COc1ccc(-c2nnc(COc3ccc4ccccc4c3)o2)cc1OC,?,?,i[11.4 µM],4µM,?
CCN1CCN(c2ncc3c(n2)CC(c2cc(OC)c(OC)c(OC)c2)CC3=O)CC1 (configuration not stated),i,?,i,10µM,i
COc1cc(-c2noc(-c3ccco3)n2)cc(OC)c1OC,i,?,i,i,16µM
COc1cc(C2N(c3ccccc3)CCN2c2ccccc2)ccc1OC(C)=O,i,3.2µM,i,i,?
CC(C)C(C)C,i,?,i,i,i
CCOc1ccc2[nH]c(=O)c(CN(Cc3cccs3)Cc3nnnn3C(C)(C)C)cc2c1,i,?,i,25µM,i
COc1ccc(C(CNC(=O)c2cc(C)oc2C)N2CCOCC2)cc1 (configuration not stated),i,?,i,?,i
CC(=O)N1CCC2(CC1)CCN(C(c1ccccc1)c1ccccc1)CC2,i,i,i,i,i
COc1ccc2nc(NC(=O)C3CCN(S(=O)(=O)c4cccc5nsnc45)CC3)sc2c1,i,i,13µM,i,?
O=C(O)c1ccccc1NCn1c(=S)sc2ccccc21,i[11.5 µM],i[11.4 µM],i[11.4 µM],i[11.4 µM],i[7.6 µM]
COc1ccc(-c2nc3cnc(OC)nc3n(-c3ccc(OC)cc3)c2=O)cc1,i,i,i,i,?
COc1ccc(C(=O)NCc2cn3cccc(C)c3n2)cc1OC,nt,i,i,i,?
COC(=O)c1ccc(COc2ccc3c(C)c(C)c(=O)oc3c2)o1,i,?,i[11.4 µM],4µM,?
O=C(CSc1nnc(-c2ccccc2)o1)c1ccc2c(c1)OCCO2,i,?,i,?,i
O=C(Nc1ccc(F)cc1)c1ccc(S(=O)(=O)NCC2CCCO2)cc1 (configuration not stated),i,?,i,3.2µM,i
COc1ccc(-c2cc(-c3ccccc3)nc(N3CCCC3)n2)cc1OC,i,3.16µM,i[11.4 µM],i[11.4 µM],3.16µM
CCN(C1CCCCC1)S(=O)(=O)c1cn(C)c(=O)n(C)c1=O,nt,?,i,3.2µM,?
COC(=O)N1CCC[C@@]2(CCN(C(c3ccccc3)c3ccccc3)C2)C1,i,?,i,7.9µM,i
C=CC[C@@H]1C=C[C@@H](O/N=C\[C@@H](NS(=O)(=O)c2ccc(C)cc2)[C@H](C)/C=C\CC(=O)OC)[C@@H](CO)O1,i[11.5 µM],i[11.4 µM],nt,i[11.4 µM],nt
C=CCn1c(=O)/c(=C/c2ccc(Cl)cc2)s/c1=C(/C#N)c1nnc2n1CCCCC2,i,i,16µM,i,?
COc1ccc(OCC(=O)Nc2cccc3cccnc23)cc1,i,?,i,?,i
Nc1nc2c(nc(Br)n2[C@@H]2O[C@H]3COP(=O)(O)O[C@@H]3[C@H]2O)c(=O)[nH]1,i,?,i,?,i
SMILES,ERK AVP inh,TSHR agonist,Tau fil binding,HEK293 cAMP cs,CRE-bla Fsk
COc1ccc(Cl)c(N2CCN(CCCNC(=O)Nc3ccc(C)cc3)CC2)c1,i,i,16µM,i,i
CC1N(C)c2cc(NC(=O)c3ccco3)ccc2C1(C)C (configuration not stated),i,i,20µM,i,i
CCNc1ncc2nc(-c3ccc(Cl)cc3)c(=O)n(C[C@H]3CCCO3)c2n1,?,i,i,i,6.3µM
CCCNc1nc2c(c(=O)[nH]c(=O)n2C)n1CCC(C)C,i,i,i,i,10µM
CCn1c(SCC(=O)c2cc(OC)ccc2OC)nnc1C(C)C,i,i,i,i,i
COc1cccc(-n2nnc3c(=O)n(Cc4ccccc4F)cnc32)c1,i,?,i,25µM,13µM
COCCN(CCOC)c1nc(C)nc2c1nc(-c1ccccc1)n2CC1CCN(C)CC1,i,i,i,i,i
Cc1ccc(S(=O)(=O)OCC(=O)O)cc1,i[11.5 µM],i[11.4 µM],i[11.4 µM],i[11.4 µM],i[7.6 µM]
CCOC(=O)c1cnc(NCc2ccccc2)nc1C,i,i,i,i,i
CC1CCC(C(=O)O)NC1c1cccc(N2CCCC2=O)c1 (configuration not stated),i[11.5 µM],i[11.4 µM],nt,i[11.4 µM],nt
COc1ncc2nc(-c3ccccc3)c(=O)n(CCc3ccccc3)c2n1,i,i,i,i,13µM
CCOC(=O)C1CCN(CC(=O)Nc2c(C(=O)OC)[nH]c3ccc(Cl)cc23)CC1,25µM,?,i,?,?
COc1cc(OC)c(-c2nn3c(-c4ccncc4)nnc3s2)cc1OC,?,i,i,i,?
CCOc1ccccc1-c1nc(-c2ccc(NC(=O)Cc3ccccc3OC)cc2)no1,i,i,i,i,i
Cc1nc(NC2CCCCC2)c2nc(-c3ccccc3)n(CCN3CCCCC3)c2n1,?,?,i,?,?
CCC/C=C(\CCC)C(NC(=O)C(C)(C)C)c1ccc(C(=O)OC)cc1 (configuration not stated),i,?,i,16µM,i
CC(=O)OCC1OC(C#Cc2ccc(Br)cc2)C=CC1OC(C)=O (configuration not stated),i[11.5 µM],i[11.4 µM],nt,i[11.4 µM],nt
O=c1ccn([C@@H]2O[C@@H](COP(=O)(O)OP(=O)(O)O)[C@H](O)[C@@H]2O)c(=O)[nH]1,i,?,i,?,i
Cc1nc2scc(-c3ccccc3)c2c(=O)n1/N=C/c1ccco1,i,i[11.4 µM],i,i,i
O=C(N[C@@H](c1ccccc1)[C@@H]1C[C@H]1C(=O)NCc1ccccc1)OCc1ccccc1,i,?,i,12.6µM,i
O=c1[nH]c(SCc2ccc(F)cc2)nc2c1cnn2-c1ccc(F)cc1,nt,i,i,i,4µM
Cc1oc(-c2ccccc2F)nc1CS(=O)(=O)CC(=O)N1CCOCC1,i,?,i,32µM,i
c1ccc(CN2COc3c(ccc4c5c(ccc34)CN(Cc3ccccc3)CO5)C2)cc1,i[11.5 µM],i[11.4 µM],i[11.4 µM],i[11.4 µM],i[7.6 µM]
CC(C)Oc1cccc(C(=O)Nc2ccccc2N2CCOCC2)c1,i,?,i,?,?
CCOC(=O)OCC1OC(c2ccccc2)C=CC1Oc1ccc2oc(=O)cc(C)c2c1 (configuration not stated),i[11.5 µM],i[11.4 µM],nt,i[11.4 µM],nt
SMILES,ERK AVP inh,TSHR agonist,Tau fil binding,HEK293 cAMP cs,CRE-bla Fsk
Clc1ccccc1-c1nccc(NCc2cccs2)n1,16µM,?,i,?,?
CC1CCC2C(=O)N3CCCC3C(=O)N2C1c1ccc(Br)cc1 (configuration not stated),i[11.5 µM],i[11.4 µM],nt,i[11.4 µM],nt
COc1cc(OC)c(C2N(c3ccc(Cl)c(Cl)c3)C(=O)C3CCCN32)cc1OC (configuration not stated),i,i,i,i,i
COC1C(O)COC1/C=C/c1ccccc1 (configuration not stated),i[11.5 µM],i[11.4 µM],nt,i[11.4 µM],nt
CCC(Sc1nc2c(cnn2-c2ccc(Cl)cc2)c(=O)[nH]1)C(=O)OC (configuration not stated),nt,?,i,?,3.2µM
Nc1ccc(-c2ccc3ccccc3n2)cc1,i,nt,nt,nt,nt
